The values below come from PubChem BioAssay.

Assay [1] has as its target Nuclear receptor coactivator 3 (Homo sapiens) (UniProt Q9Y6Q9). The assay can be described thus: NCOA3 GAL4-fusion reporter inhibition – cell-based, luminescence, quadruplicate, confirmation (AID 588792;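 active means mean inhibition over 43.08%, the solvent-only control mean plus 3 SD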;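 further: 0% = DMSO treated cells and 100% = gossypol at 36 µM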). The note with it: HEK293 GAL4-SRC3 luciferase reporter, at 3.6 µM, hits give high values. (In a reporter assay the amount or activity of a reporter protein is the signal.)

Assay [2] deals with transactivating tegument protein VP16 (Human herpesvirus 1), Gal4-VP16 luciferase reporter. The assay can be described thus: repression of VP16-driven luciferase reporter – cell-based, luminescence, high throughput, counter-screen for SRC3 inhibitor project (AID 588794; in the data active means inhibition above about 30%). The note with it: mammalian cells, at 3.6 µM, hits give high values.
In assay [3] the target is Nuclear receptor coactivator 1 (Homo sapiens) (UniProt Q15788). The assay can be described thus: NCOA1 GAL4-fusion reporter inhibition – cell-based, luminescence, quadruplicate, confirmation (AID 588820).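 Further: 0% = DMSO wells and 100% = gossypol 36 µM treated wells.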 The note with it: HEK293 GAL4-SRC1 luciferase reporter, at 3.6 µM, hits give high values.
Assay [4] can be described thus: repression of VP16-driven luciferase reporter – cell-based, luminescence, high throughput, counter-screen for SRC1 inhibitor project (AID 588824; in the data active means inhibition above about 25%). The note with it: cell-based VP16 transactivation luciferase luminescence; at 3.6 µM; hits give high values.
For assay [5], the target named is Galanin receptor type 2 (Homo sapiens) (UniProt O43603). The assay can be described thus: blockers of human galanin receptor 2 – cell-based, confirmation (AID 866; in the data active means inhibition above about 27%;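 further: cells stimulated with galanin at about its EC80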). To be noted: GALR2-expressing cells, antagonist mode, at 4 µM, hits give high values.
Assay [6] can be described thus: nonspecific BLA reporter inhibition – CHO NFAT-bla cells, FRET readout, counter-screen for GALR2 antagonist project, confirmation (AID 867;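 active means inhibition above the mean inhibition across tested compounds plus 3 SD, cut at about 27% in these data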;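 further: 0% = 500 nM thapsigargin stimulated wells and 100% = unstimulated BSA only wells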). To be noted: beta-lactamase FRET, thapsigargin-stimulated, at 4.2 µM, hits give high values. For orientation: The purpose of a counterscreen is to sort out artefacts and off-target activity.
Assay [7] concerns the target Receptor-interacting serine/threonine-protein kinase 2 (Homo sapiens) (UniProt O43353). In words: inhibitors of RIPK2 association with NOD2 – fluorescence, CHO cells, BLA complementation, triplicate, confirmation (AID 624370;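 active means mean inhibition across replicates above a set limit taken from the earlier primary screen, cut at about 21% in these data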;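 further: 0% = DMSO-only wells and the high end = clavulanate BLA-blocked wells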). The note with it: CCF4 FRET, at 4.98 µM, hits give high values.
Assay [8] in a line: BLA reporter readout interference – cell-based, CHO-K1 CMV-bla, CCF4 FRET, fluorescence, artefact control for NOD2-RIPK2 interaction inhibitor project, confirmation (AID 624371;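 active means mean inhibition above the low-control mean inhibition plus three low-control SD, cut at about 11% in these data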;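 further: 0% = DMSO only wells and 100% = clavulanate high control wells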). The note with it: CCF4 FRET ratio, counterscreen, at 4.98 µM, hits give high values.

The structures appear in SMILES notation. A number with no mark means an inactive call. This is one part of the list. The source made the active and inactive calls.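 How the source made its calls, unless noted: active means mean inhibition above 46.68%, the untreated control wells mean plus 3 SD; inactive means the rest.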

Chain of Nuclear receptor coactivator 3 (Homo sapiens) (Q9Y6Q9 whole entry, looked up, the tested form may be a part): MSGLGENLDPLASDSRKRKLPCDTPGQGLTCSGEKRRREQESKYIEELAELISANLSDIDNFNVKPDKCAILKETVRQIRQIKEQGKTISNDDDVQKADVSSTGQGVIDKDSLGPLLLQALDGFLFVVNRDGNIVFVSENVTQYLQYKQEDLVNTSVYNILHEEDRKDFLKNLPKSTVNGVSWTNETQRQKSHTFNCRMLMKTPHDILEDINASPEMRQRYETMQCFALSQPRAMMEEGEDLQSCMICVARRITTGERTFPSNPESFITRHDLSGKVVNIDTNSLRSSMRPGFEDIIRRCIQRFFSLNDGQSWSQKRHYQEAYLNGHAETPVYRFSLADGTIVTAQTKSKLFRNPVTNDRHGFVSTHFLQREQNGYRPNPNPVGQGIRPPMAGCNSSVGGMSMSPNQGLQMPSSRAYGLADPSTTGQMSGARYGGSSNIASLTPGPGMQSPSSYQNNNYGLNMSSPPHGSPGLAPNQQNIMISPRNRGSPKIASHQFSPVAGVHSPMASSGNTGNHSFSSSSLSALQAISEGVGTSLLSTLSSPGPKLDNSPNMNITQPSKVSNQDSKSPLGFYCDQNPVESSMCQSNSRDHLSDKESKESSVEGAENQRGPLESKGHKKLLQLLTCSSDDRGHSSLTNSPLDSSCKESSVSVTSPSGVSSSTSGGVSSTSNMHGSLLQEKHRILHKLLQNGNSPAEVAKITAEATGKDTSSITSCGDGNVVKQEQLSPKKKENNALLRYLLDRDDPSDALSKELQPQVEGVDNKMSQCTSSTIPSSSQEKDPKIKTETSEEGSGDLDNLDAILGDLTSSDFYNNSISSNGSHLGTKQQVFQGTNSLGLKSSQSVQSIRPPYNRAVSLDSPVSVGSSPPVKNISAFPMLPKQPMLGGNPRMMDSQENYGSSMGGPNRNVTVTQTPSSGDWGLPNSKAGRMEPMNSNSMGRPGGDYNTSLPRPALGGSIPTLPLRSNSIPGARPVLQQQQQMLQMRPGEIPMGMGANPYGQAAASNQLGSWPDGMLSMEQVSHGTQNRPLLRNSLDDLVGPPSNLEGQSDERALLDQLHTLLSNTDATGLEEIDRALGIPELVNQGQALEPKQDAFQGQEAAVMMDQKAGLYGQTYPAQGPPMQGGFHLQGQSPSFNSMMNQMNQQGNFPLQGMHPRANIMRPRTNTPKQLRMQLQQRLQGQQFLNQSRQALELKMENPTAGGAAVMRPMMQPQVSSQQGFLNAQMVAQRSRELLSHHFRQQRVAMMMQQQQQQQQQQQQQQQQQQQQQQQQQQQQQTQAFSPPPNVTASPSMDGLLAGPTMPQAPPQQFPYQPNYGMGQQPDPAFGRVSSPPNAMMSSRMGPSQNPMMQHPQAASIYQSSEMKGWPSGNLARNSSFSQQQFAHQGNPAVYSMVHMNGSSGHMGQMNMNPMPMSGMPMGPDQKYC
Chain of Nuclear receptor coactivator 1 (Homo sapiens) (Q15788 whole entry, looked up, the tested form may be a part): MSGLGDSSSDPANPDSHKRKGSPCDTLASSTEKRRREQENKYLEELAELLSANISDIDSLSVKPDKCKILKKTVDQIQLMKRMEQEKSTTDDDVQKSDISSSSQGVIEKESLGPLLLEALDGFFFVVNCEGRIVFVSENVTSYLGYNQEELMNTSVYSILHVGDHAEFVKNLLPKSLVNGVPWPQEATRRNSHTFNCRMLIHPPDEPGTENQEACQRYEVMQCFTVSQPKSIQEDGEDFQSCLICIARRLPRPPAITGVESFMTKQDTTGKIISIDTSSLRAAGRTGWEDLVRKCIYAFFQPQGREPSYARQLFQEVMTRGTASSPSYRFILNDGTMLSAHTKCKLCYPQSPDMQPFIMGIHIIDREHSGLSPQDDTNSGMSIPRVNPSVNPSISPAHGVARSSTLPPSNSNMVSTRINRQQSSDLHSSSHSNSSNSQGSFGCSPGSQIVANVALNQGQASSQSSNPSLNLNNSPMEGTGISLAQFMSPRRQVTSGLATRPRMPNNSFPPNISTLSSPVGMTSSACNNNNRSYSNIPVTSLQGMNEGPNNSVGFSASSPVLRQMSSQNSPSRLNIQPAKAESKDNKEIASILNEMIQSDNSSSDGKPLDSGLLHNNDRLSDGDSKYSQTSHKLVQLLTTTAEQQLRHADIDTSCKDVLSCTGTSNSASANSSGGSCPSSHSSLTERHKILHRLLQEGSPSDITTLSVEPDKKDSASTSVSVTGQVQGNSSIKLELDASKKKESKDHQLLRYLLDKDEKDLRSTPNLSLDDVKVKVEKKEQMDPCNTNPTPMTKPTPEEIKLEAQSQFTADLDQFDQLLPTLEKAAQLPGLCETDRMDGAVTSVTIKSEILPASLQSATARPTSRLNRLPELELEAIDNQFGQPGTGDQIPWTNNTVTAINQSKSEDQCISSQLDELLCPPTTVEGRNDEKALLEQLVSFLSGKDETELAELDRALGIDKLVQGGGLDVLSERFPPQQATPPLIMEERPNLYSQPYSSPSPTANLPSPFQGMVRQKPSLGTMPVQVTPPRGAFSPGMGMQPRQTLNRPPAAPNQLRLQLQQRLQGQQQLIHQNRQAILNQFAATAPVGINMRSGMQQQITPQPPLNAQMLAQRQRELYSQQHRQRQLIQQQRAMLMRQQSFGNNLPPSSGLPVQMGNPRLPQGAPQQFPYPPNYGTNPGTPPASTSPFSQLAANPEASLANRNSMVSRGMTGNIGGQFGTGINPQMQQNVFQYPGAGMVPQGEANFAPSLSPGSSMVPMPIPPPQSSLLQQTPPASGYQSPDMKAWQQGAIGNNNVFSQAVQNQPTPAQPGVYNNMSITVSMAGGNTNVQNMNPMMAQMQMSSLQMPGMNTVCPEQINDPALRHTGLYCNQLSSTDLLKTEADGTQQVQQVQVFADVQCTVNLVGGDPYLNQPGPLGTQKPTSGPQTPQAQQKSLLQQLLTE
Chain of Receptor-interacting serine/threonine-protein kinase 2 (Homo sapiens) (O43353 whole entry, looked up): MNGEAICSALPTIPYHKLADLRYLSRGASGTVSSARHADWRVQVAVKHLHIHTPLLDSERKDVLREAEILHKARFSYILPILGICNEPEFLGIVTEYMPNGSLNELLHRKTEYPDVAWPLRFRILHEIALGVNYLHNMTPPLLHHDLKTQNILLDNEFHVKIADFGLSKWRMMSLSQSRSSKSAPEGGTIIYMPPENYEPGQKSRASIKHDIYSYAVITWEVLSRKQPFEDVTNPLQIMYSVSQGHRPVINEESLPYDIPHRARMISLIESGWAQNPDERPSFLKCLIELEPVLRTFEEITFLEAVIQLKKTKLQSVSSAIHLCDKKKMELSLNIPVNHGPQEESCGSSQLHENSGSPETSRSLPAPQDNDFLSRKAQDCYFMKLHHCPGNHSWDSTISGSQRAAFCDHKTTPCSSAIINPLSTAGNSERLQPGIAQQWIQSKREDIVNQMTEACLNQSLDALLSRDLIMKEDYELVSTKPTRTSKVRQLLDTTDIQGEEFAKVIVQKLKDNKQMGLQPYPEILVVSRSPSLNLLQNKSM
Chain of Galanin receptor type 2 (Homo sapiens) (O43603 whole entry, looked up): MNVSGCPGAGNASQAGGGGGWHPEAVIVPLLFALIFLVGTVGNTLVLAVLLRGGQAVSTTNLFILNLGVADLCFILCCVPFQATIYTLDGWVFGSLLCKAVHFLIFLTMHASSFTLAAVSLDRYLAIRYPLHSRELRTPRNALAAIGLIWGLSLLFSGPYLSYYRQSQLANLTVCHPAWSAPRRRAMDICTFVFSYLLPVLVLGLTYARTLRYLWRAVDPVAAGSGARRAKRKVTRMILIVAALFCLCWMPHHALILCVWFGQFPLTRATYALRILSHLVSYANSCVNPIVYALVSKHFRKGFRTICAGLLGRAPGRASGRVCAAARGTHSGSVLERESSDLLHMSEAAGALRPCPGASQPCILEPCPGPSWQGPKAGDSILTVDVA

Consider `Cc1ccc(-n2c(O)c(C=Nc3cc(C)on3)c3ccccc3c2=O)c(C)c1`, for which the inhibition in assay [1] is 52.8% (active); in assay [2], 39.9% (active); in assay [3], 44.8%; in assay [4], 35.7% (active).
With `Cc1cc(/C=C2/C(=O)NN(c3ccccc3)C2=O)c(C)n1-c1ccc(O)cc1`, the inhibition in assay [1] was -13.6%; in assay [2], -41.7%; in assay [3], -66%; in assay [4], -74.4%.
`N#Cc1c2ccc(O)cc2n2ccccc12`: the inhibition was 41.8% in assay [1], 21.9% in assay [2], 42.8% in assay [3] and 11.9% in assay [4].
For `CCN(CC)CCNc1ccc(C)c2sc3ccc(O)cc3c(=O)c12`, in that order: 41.5%, 34.1% (active), 50% (active) and 31.8% (active).
On to `Cc1nn(Cc2ccc(Cl)cc2)c(C)c1NC(=O)c1cc(-c2ccc3c(c2)OCO3)on1`, for which the inhibition is 15.2% in assay [1], 50.3% (active) in assay [2], 29.5% in assay [3] and 54.1% (active) in assay [4].
For `Cc1nn(-c2ccccc2)c(Cl)c1C(=O)N1CCN(c2ncnc3c2cnn3-c2ccccc2)CC1`, the inhibition in assay [1] was 25.8%; in assay [2], 31.4% (active); in assay [3], 4.61%; in assay [4], 44.9% (active).
On to `O=[N+]([O-])c1ccc(O)c(/C=N/Nc2ccccn2)c1`, for which the inhibition in assay [1] was 56.8% (active); in assay [2], 41.6% (active); in assay [3] it was 60.6% (active); in assay [4], 37.1% (active).
For the compound `CCOc1ccc(-n2c(C)c(C(C)=O)c3cc(O)ccc32)cc1`, the inhibition in assay [1] is 59.7% (active); in assay [2] it was 51.2% (active); in assay [3], 60.8% (active); in assay [4], 48.2% (active).
Regarding `NC(=O)c1cc(Sc2ccccc2)nc2ccccc12`, the inhibition in assay [1] is 38%; in assay [2], 16.6%; in assay [3], 34.4%; in assay [4] it was 16%.
For `OCCNc1c2ccccc2nc2ccccc12`, the inhibition in assay [1] is 4.16%; in assay [2], 40.4% (active); in assay [3], 5.64%; in assay [4], 42.2% (active).
`N=c1c2c(-c3ccccc3)c(-c3ccccc3)n(Cc3ccco3)c2ncn1CCCn1ccnc1`: the inhibition in assay [1] is 34%; in assay [2], 54.2% (active); in assay [3], 43.8%; in assay [4] it was 57.4% (active).
For `CCCNC(=O)c1nnsc1S(=O)(=O)c1ccc(Cl)cc1`, the inhibition is 55.7% (active) in assay [1], 6.39% in assay [2], -64.8% in assay [3] and 5.6% in assay [4].
With `O=C(NNc1ccccc1)C(=O)NNc1ccccc1`, the inhibition is 25.6% in assay [1], 49.3% (active) in assay [2], 8.21% in assay [3] and 48.9% (active) in assay [4].
Take `O=C(C=P(c1ccccc1)(c1ccccc1)c1ccccc1)c1ccccc1-c1ccccc1C(=O)C=P(c1ccccc1)(c1ccccc1)c1ccccc1`: the inhibition in assay [1] was 60.6% (active); in assay [2], 83.9% (active); in assay [3] it was 24.4%; in assay [4], 82.8% (active).
For `COc1ccc(-n2c(C)c(C(C)=O)c3cc(OC(C)=O)ccc32)cc1`, in that order: 77.5% (active), 55% (active), 65.2% (active) and 60.4% (active).
Take `COc1ccc(-c2cn[nH]c2N)c(OC)c1`: the inhibition in assay [1] is 59.7% (active); in assay [2], 50.5% (active); in assay [3], 43.9%; in assay [4] it was 41.7% (active).
On to `O=C(NC1CCCCCCC1)C1c2ccccc2C(=O)N1Cc1cccs1` (stereo unspecified), for which the inhibition in assay [1] is 5.02%; in assay [2], 14.6%; in assay [3], 4.81%; in assay [4], 9.14%.
In the case of `O=C(COc1ccccc1O)NNc1ccccc1`, the inhibition is 11.6% in assay [1], 24% in assay [2], -12.2% in assay [3] and 29.2% (active) in assay [4].
For `Nc1nc(/C=C/c2cccnc2)nc(-c2ccccc2O)n1`, in that order: -12.6%, 0.59%, -16.8% and 14.2%.
For `COc1ccc(Cl)cc1Nc1nc(-c2sc(NC(=O)C(C)(C)C)nc2C)cs1`, in that order: 15.2%, 35.9% (active), 14.5% and 39.8% (active).
In the case of `Cc1ccc(S(=O)(=O)N2CCN(S(C)(=O)=O)CC2)cc1`, the inhibition was 24.1% in assay [1], 19.9% in assay [2], -0.28% in assay [3] and 6.89% in assay [4].
`Cc1nc2c(-c3ccc(Cl)cc3)c(C)[nH]n2c(=O)c1Cc1ccccc1`: the inhibition in assay [1] is 24.1%; in assay [2], 29.3%; in assay [3] it was 24.5%; in assay [4], 22.1%.
For the compound `COc1ccc(-n2cc(-c3ccccc3)[n+]3c2CCCCC3)cc1`, the inhibition in assay [1] is 24.8%; in assay [2], 22%; in assay [3], 16.8%; in assay [4], 27.7% (active).
Take `CC[C@H]1CN2CCc3cc(OC)c(OC)cc3[C@@H]2C[C@@H]1C[C@H]1NCCc2cc(OC)c(OC)cc21`: the inhibition in assay [5] was 102% (active); in assay [6], 92.8% (active); in assay [7], 30.7% (active); in assay [8], -0.09%.

The inhibition is the relative decrease from the control value, in per cent.
